RORgamma inh – inhibitors of mouse ROR gamma transcriptional activity; Potency, µM (series often up to 53.6 µM), actives largely listed as inhibitors; AID 2551; Drosophila S2 Gal4-RORgamma UAS-luciferase reporter, 20 h; 310,000 compounds, 5.4% hits; P51450; note: nearly all actives have a fitted effect of over 60% in size
Target sequence (P51450 whole entry, looked up, the tested form may be a part): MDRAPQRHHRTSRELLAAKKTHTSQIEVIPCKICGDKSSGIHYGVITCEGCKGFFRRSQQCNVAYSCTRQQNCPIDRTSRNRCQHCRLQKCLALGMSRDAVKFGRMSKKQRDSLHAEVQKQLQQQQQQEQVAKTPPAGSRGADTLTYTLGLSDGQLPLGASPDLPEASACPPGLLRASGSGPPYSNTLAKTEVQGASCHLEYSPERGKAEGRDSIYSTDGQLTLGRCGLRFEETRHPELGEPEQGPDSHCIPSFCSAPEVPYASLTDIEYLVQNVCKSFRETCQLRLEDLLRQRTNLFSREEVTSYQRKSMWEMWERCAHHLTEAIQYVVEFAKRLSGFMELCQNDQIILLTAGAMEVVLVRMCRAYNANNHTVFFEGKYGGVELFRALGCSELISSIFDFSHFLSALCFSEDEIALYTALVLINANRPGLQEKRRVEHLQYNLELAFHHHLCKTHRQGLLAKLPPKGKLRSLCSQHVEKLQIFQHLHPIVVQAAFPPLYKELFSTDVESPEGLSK
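Stable Schneider cell line, Gal4 DNA-binding domain fused to ROR gamma, UAS-luciferase. Cmpd 1 hr RT → CuSO4 700 uM final → 20 hr RT → luciferase reagent 10 min → luminescence.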
VP16 counter – counter-screen for ROR gamma inhibitors: Gal4-VP16 reporter | AID 2546 | Potency, µM (series often up to 53.6 µM), most hits filed as inhibitors | 310,000 compounds, 3.5% hits | Drosophila S2 Gal4-VP16 UAS-luciferase, luminescence, 20 h;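 note: Gal4-VP16 expression switched on by copper sulfate through the metallothionein promoter; nearly all actives have a fitted effect of over 50% in size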
DT40 TDP1 CPT – DT40-hTDP1 cell growth loss with CPT; chicken DT40 Tdp1-/-;hTDP1 cells + 20 nM CPT, ATP luminescence, 48 h; Potency, µM (series often up to 46.2 µM), hits mostly inhibitors; 420,000 compounds, 12% hits; note: nearly all actives have a fitted effect of over 55% in size
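Chicken DT40 Tdp1-/- cells complemented with human TDP1, 400 cells/well, exposed to compounds plus 20 nM camptothecin for at least 48 h at 37 C; viability read as ATP content by CellTiter-Glo luminescence.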
TDP1 cell noCPT – qHTS for Inhibitors of human tyrosyl-DNA phosphodiesterase 1 (TDP1): qHTS in cells in absence of CPT; 420,000 compounds, 15% hits; Potency, µM (series often up to 46.2 µM), hits mostly inhibitors; DT40 Tdp1-/- hTDP1 cells, no CPT, ATP luminescence, 48 h; AID 686978, 2013; note: nearly all actives have a fitted effect of over 55% in size
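Compound effects on proliferation are scored in DT40 Tdp1-/-;hTDP1 cells in the absence of CPT. ATP levels (CellTiter-Glo luminescence) are recorded after a ≥48 hr, 37 °C incubation.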
TDP1 inh – blocks human tyrosyl-DNA phosphodiesterase 1 | Q9NUW8 | AID 485290 | Potency, µM (highest dose often 130 µM), actives largely listed as inhibitors | recombinant TDP1, AlphaScreen DNA substrate cleavage | 350,000 compounds, 0.28% hits; note: nearly all actives have a fitted effect of over 40% in size
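Enzyme-compound mixtures sat 15 min at room temperature, followed by a 5 min reaction with 15 nM final substrate and 10 min with AlphaScreen beads. Recombinant human Tdp1 was used at 1 nM final.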
A number is an active result; . = inactive; ? = inconclusive; / = no result shown; [ ] = remark or other dose. An excerpt weighted towards active compounds, which were near 19% of everything screened. Calls come from the whole dose curve; as a rule, active = well fitted curve in the direction sought with a large enough effect; inconclusive = small, poorly fitted or top-dose-only effect, or another doubt; inactive = no such curve, though single readings can be large; an effect the other way counts as inactive or inconclusive.

SMILES	RORgamma inh	VP16 counter	DT40 TDP1 CPT	TDP1 cell noCPT	TDP1 inh
CCOC(=O)C1=C(C)NC(=S)N(C=O)C1c1ccccc1 (stereo not drawn)	11.2µM	?	.	?	.
CC(=O)NCC(=O)NC1CCCc2c1cnn2-c1ccc(C(C)(C)C)cc1 (stereo not drawn)	?	.	.	4.11µM	.
CCOC(=O)c1cccc(NC(=O)CCn2cccc2)c1	.	.	.	.	.
C=C(c1ccccc1)c1ccc(N(C)C)cc1	.	.	.	.	/
O=C(CC1C(=O)NCCN1Cc1ccoc1)NCc1cccc(OC(F)(F)F)c1 (stereo not drawn)	.	.	.	.	/
Cc1ccsc1C=C1C(=O)c2ccccc2C1=O	.	.	.	.	.
Cc1ccc(S(=O)(=O)N(C)C(C)CCc2ccco2)cc1 (stereo not drawn)	/	/	?	?	.
CC1(C)COCN1S(=O)(=O)c1ccc(C(=O)Nc2nnc(-c3ccc(Cl)s3)o2)cc1	0.11µM	0.13µM	4µM	4.5µM	.
O=c1[nH][nH]c(C(F)(F)F)c1C=NCc1ccc(Cl)cc1	.	.	.	.	.
CCOC(=O)/C(=N\Nc1ccc(C(C)=O)cc1)c1csc(Nc2ccccc2)n1	?	?	?	10µM	.
Cc1c(C(=O)NCc2ccccc2C(F)(F)F)sc(=O)n1Cc1ccc(S(=O)(=O)N(C)C)cc1	/	/	?	20.6µM	/
CCOC(=O)C1CCN(Cc2cc(=O)oc3cc(C)ccc23)CC1	.	.	.	.	/
Cn1ccc2cc(NC(=O)Nc3cccnc3)ccc21	?	.	.	.	.
COc1cc2c(cc1OC)CC(=O)N(C)CC2	.	.	.	.	.
COc1ccc(CNC(=O)c2cc(Nc3ccc(C)cc3C)nc3ccccc23)cc1	/	/	18µM	21µM	.
COc1ccc(C(=O)N/N=C\c2coc3ccccc3c2=O)cc1	.	.	.	.	.
O=C(Cc1ccc(S(=O)(=O)N2CCOCC2)s1)N(Cc1ccccc1)c1ccccc1	/	/	?	20.6µM	.[0.505 µM]
COc1ccc(-n2c(=O)c(-c3cccs3)nc3cnc(N(C)C)nc32)cc1	.	.	.	.	/
CN(C)CC(O)COc1ccc(-c2ccc(C#N)cc2)cc1 (stereo not drawn)	.	.	/	/	.
O=C(COc1ccccc1Cl)Nc1cc(NC(=O)COc2ccccc2Cl)cc(C(=O)O)c1	?	?	.	.	35µM
O=C(NC1CCCCC1)c1ccc2ccccc2c1	/	/	.	?	/
CC(=O)Nc1ccc(C(=O)N2CCCCC2c2cc(C(=O)Nc3ccccc3Cl)no2)cc1 (stereo not drawn)	/	/	.	.	/
Cc1nc(SCC(=O)NC2CCS(=O)(=O)C2)c(C#N)c(C)c1C (stereo not drawn)	/	/	.	.	.
CC(COC(=O)c1ccccc1)(COC(=O)c1ccccc1)/[N+]([O-])=C/c1ccccc1	.	.	.	.	.
Fc1ccc(CCNC(=S)Nc2ccc(F)c(Cl)c2)cc1	7.1µM	?	18µM	?	.
SMILES	RORgamma inh	VP16 counter	DT40 TDP1 CPT	TDP1 cell noCPT	TDP1 inh
COc1cccc(-c2csc(N3CCN(C(=S)Nc4ccccc4)CC3)n2)c1	6.31µM	?	?	?	.
CCO[C@H]1OC(C(=O)NCc2nc3ccccc3[nH]2)=C[C@@H](c2cn(C(C)=O)c3ccccc23)[C@@H]1CCCO	/	/	?	18.4µM	/
Cc1ccc(NC(=O)c2cnccn2)cc1S(=O)(=O)N(C)C	.	.	.	.	.
CCOc1ccc(-n2c(SCc3nc(-c4ccc(C)cc4)no3)nnc2-c2ccncc2)cc1	.	.	?	?	.
O=C(NCC1CCCO1)C(c1cccs1)N(Cc1cccs1)C(=O)c1ccc(-c2ccccc2)[nH]1 (stereo not drawn)	?	.	13µM	?	.
CC1(C)S[C@@H]2[C@H](NC(=O)[C@H](NC(=O)N3CCN(S(C)(=O)=O)C3=O)c3ccccc3)C(=O)N2[C@H]1C(=O)O	.	.	.	.	/
O=C(OCn1ncc(Cl)c(Cl)c1=O)c1cccc(C(F)(F)F)c1	.	.	?	3.26µM	.
CC(=O)Nc1ccc(S(=O)(=O)N2CCSC2)cc1	.	.	.	.	/
O=C(Nc1cccc2c1CCCC2)c1ccncc1	.	.	.	.	.
NC(=O)c1ccc[n+](Cc2cccc3ccccc23)c1	.	.	.	.	.
CCOC(=O)C1(CCOc2ccccc2)CCN(Cc2cccc(-n3cccn3)c2)CC1	.	.	16µM	16µM	.
COc1cc(C(=O)Nc2ccccc2C(=O)Nc2ccccn2)cc(OC)c1OC	.	.	4.6µM	3.3µM	.
CC(C)NC(=O)N[C@H]1C=C[C@H](CC(=O)NCc2ccc(Oc3ccccc3)cc2)O[C@@H]1CO	/	/	.	?	/
CC1=NN(C(=O)c2ccco2)C(O)(c2ccccc2)C1 (stereo not drawn)	1.78µM	6.31µM	1.03µM	0.92µM	.
O=C1C(=Cc2ccc(Br)o2)C(=O)c2ccccc21	.	.	23µM	?	?
[O-]/[N+](=C/c1ccc(F)cc1)c1ccc(Cl)cc1	?	.	16.4µM	9.2µM	.
CC(=O)c1cccc(NC(=O)C2CC(=O)N(c3cccc(C)c3C)C2)c1 (stereo not drawn)	.	.	.	.	.
Cc1csc(NC(=O)c2nc(-c3ccccc3)n(-c3ccccc3)n2)n1	?	?	?	?	.
O=C(Nc1cccc(-c2nnc(-c3ccco3)o2)c1)C(c1ccccc1)c1ccccc1	.	.	?	16.4µM	.
COc1ccc(-c2c[n+]3c4n2CCCCC4=C(c2ccc(Br)cc2)C3)cc1	.	.	6.5µM	10µM	.
Cc1cc(CN2CCN(CC(=O)Nc3cc(C(F)(F)F)ccc3-n3cncn3)CC2)no1	/	/	?	?	.
O=C(NCc1ccccn1)c1c(-c2ccccc2)sc2ccccc12	/	/	23µM	?	.
CCOC(=O)N1CCN(C(=O)CCCCCn2c(=S)[nH]c3cc4c(cc3c2=O)OCO4)CC1	.	.	?	?	.
COc1ccc(S(=O)(=O)NCCS(=O)(=O)N2CCN(c3ccccc3)CC2)cc1	/	/	?	?	.[0.505 µM]
CCc1cccc(-n2c(SCC(=O)c3c(N)n(C4CC4)c(=O)[nH]c3=O)nnc2N2CCOCC2)c1	/	/	.	.	/
SMILES	RORgamma inh	VP16 counter	DT40 TDP1 CPT	TDP1 cell noCPT	TDP1 inh
Cc1cccc(/C=C2\CCC(=C3SCCCS3)C2=O)c1	0.28µM	3.5µM	?	15µM	.
CCOC(=O)C1=CC[C@@H](c2ccccc2)N(S(=O)(=O)c2ccc(C)cc2)[C@H]1C	/	/	?	23µM	/
COc1ccccc1N1CCN(C(=O)c2c3c(nc4ccccc24)C(=O)N(C2CCCCC2)C3)CC1	/	/	13µM	21µM	.
O=C1CC(c2ccccc2)CC(O)=C1C=Nc1ccccc1 (stereo not drawn)	.	.	.	?	.
COc1ccc(-n2c(=O)c(C)nc3cnc(Nc4cccc(OC)c4)nc32)cc1	.	.	23µM	18µM	/
NC(=NCCc1c[nH]c2ccccc12)NC(=O)c1ccc(Cl)cc1	.	?	?	.	.
Cc1cnc2c(C)ccc(C)c2c1/C=C/c1ccc(N(C)C)cc1	/	/	?	15.8µM	/
COc1ccc(F)cc1-c1cc(NC=O)c2ncc(-c3cc(OC)c(OC)c(OC)c3)n2c1	/	/	2.31µM	3.26µM	/
